The list is not random: actives were taken first. Their share in the collection is about 32%.
CYP2C19 inh: blocks human cytochrome P450 2C19; P33261; CYP2C19 Supersomes, luciferin-H EGE luminescence, 30 min; inhibition, % at 5 µM; 21% of 96,000 active;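 active means CYP2C19 inhibition above a set limit at 5 µM in the primary screen, cut at about 50% in these data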;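 further: plate controls were negative control wells for no effect and 2.5 mM tranylcypromine positive control for full effect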
Target sequence (P33261 whole entry, looked up): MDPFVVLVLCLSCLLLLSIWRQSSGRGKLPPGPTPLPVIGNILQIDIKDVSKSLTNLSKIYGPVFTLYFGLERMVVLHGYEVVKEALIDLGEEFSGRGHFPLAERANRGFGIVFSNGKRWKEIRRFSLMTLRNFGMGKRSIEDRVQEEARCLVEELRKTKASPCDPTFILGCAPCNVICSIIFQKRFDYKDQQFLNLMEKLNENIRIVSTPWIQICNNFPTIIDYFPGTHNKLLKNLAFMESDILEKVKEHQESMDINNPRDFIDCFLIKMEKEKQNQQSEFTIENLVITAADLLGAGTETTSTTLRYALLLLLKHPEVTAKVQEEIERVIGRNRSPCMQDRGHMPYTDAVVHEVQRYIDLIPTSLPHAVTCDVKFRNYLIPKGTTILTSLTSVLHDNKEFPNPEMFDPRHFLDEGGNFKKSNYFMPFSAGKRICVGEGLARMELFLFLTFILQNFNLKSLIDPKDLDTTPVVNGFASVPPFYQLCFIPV
PostGolgi ctrl: growth of the yeast control strain, post-Golgi counter-screen. efflux-deficient yeast background strain, growth absorbance A615, 16 h. inhibition, % at 10 µM. 5% of 98,000 active. AID 738
CYP2C9 inh: inhibitors of human CYP2C9; P11712; CYP2C9 Supersomes, luciferin-H conversion, luminescence; inhibition, % at 5 µM; 20% of 96,000 active;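 active means blocking of liver enzyme CYP2C9 beyond about 50% at 5 µM, limit read from the data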
PostGolgi yeast: growth inhibition of a yeast mutant, post-Golgi transport screen; post-Golgi transport phenotypic cell assay; inhibition, % at 10 µM; 0.9% of 98,000 active; AID 739;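 further: yeast cells grown in 1536-well plates; yeast grown about 18 h at 30C before absorbance read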
CYP2C9 act: activators of human CYP2C9. P11712. recombinant CYP2C9, luciferin-H conversion, luminescence; hits give high values; factor 1 = untreated enzyme, 0 = blocked. activation factor at 5 µM. 1.4% of 96,000 active. AID 1024;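 active means activation factor of 2 or more for CYP2C9 at a 5 µM dose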;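 further: 0 = sulfaphenazole-blocked wells and 1 = vehicle-only wells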
CYP2C19 act: increases human CYP2C19 enzyme activity; AID 1025; P33261; 96,000 tested, under 10 active; activation factor at 5 µM; recombinant CYP2C19, luciferin-H EGE luminescence; hits give high values; 0 = fully inhibited enzyme, 1 = untreated enzyme;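 active means activation factor of at least 2 at 5 µM in the primary screen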;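 further: 0 = wells with 2.5 mM tranylcypromine and 1 = vehicle-only wells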
Starred values were filed as active, the others as inactive; / = not tested or not shown. Unless noted, no stated cut-off is given here; in the data, active means inhibition above about 30%; inactive means the rest.

SMILES | CYP2C19 inh | PostGolgi ctrl | CYP2C9 inh | PostGolgi yeast | CYP2C9 act | CYP2C19 act
CC(=C1C(=O)c2ccccc2C1=O)N1CCC(C(N)=O)(N2CCCCC2)CC1 | -2 | 16 | -6 | -2 | 1.1 | 1
CCCC/S(CC1CC1(Cl)Cl)=N\S(=O)(=O)c1ccc(C)cc1 (stereo unspecified) | -2 | 0 | 6 | -6 | 0.9 | 1
CCN(CC)c1ccc(-n2cc3c(=O)n(C)c(=O)n(C)c3c2)cc1 | 12 | 8 | 10 | 6 | 0.9 | 0.9
O=C1NC(c2ccc3c(c2)OCO3)Oc2ccccc21 (stereo unspecified) | 96* | -6 | 79* | -5 | 0.2 | 0
O=C(c1cccc2cccc(O)c12)N1CCCCC1 | 42 | -4 | -11 | 7 | 1.1 | 0.6
OCc1nc2ccccc2n1CCCOc1ccccc1 | 53* | 3 | 1 | 5 | 1 | 0.5
N#CCc1nc(CSc2nc3ccccc3s2)cs1 | 98* | 17 | 28 | -11 | 0.7 | 0
C=CCc1cc(C(=O)N2CCCCC2)ccc1O | 89* | -1 | 34 | -1 | 0.7 | 0.1
CC(C)(C)N(NC(=O)Nc1ccc(Cl)cc1)C(=O)c1ccccc1 | 22 | 2 | 30 | -2 | 0.7 | 0.8
Cc1ccc(-c2nn(CC(=O)NCC3CCCO3)c(=O)c3ccccc23)cc1 (stereo unspecified) | 8 | 12 | 16 | -11 | 0.8 | 0.9
Cc1cc(=O)[nH]c(SCC(=O)Nc2ccc(Br)cc2)c1C#N | 95* | 12 | 93* | 3 | 0.1 | 0.1
COc1ccc(OC)c2c1CCC2=O | / | 5 | / | 6 | / | /
Cc1cc(C)n(-c2nc3ccccc3n3nnnc23)n1 | 20 | 34* | 3 | 5 | 1 | 0.8
COc1cccc(C(=O)NCC2CCCO2)c1 (stereo unspecified) | -2 | 0 | 13 | -1 | 0.9 | 1
Cc1ccc(S(=O)(=O)N2CCC(C(=O)Nc3ccccc3N3CCCCC3)CC2)cc1 | 80* | 17 | 87* | 4 | 0.1 | 0.2
CC(=O)N1CCCc2cc(S(=O)(=O)CCC(=O)N3CCN(c4cccc(C)c4)C(C)C3)ccc21 (stereo unspecified) | 58* | 2 | 19 | 0 | 0.8 | 0.4
COc1ccc(CNC(=O)c2ccc3c(c2)N(C)C(=O)CS3=O)cc1 (stereo unspecified) | -3 | 4 | 64* | 3 | 0.4 | 1
COc1ccc(C(c2nnnn2Cc2cccs2)N2CCN(c3ccc(F)cc3)CC2)cc1OC (stereo unspecified) | 19 | 8 | 35 | 18 | 0.6 | 0.8
CC(C)OCCCn1c(=N)c(C(N)=S)cc2c(=O)n3ccccc3nc21 | 79* | -1 | 25 | 24 | 0.8 | 0.2
CN(C)c1ccc(NC(=O)Oc2ccccc2)cc1 | 91* | -10 | 6 | 3 | 0.9 | 0.1
CCN1CC2=C(OC(N)=C(C#N)C2c2cccs2)/C(=C\c2cccs2)C1 (stereo unspecified) | 6 | 8 | 18 | 1 | 0.8 | 0.9
Cc1ccc(S(=O)(=O)N=C2SCCCS2)cc1 | 37 | -6 | -104 | -2 | 2* | 0.6
O=C1CC(N2CCN(Cc3ccc4c(c3)OCO4)CC2)C(=O)N1c1ccccc1 (stereo unspecified) | 10 | 40* | 8 | 0 | 0.9 | 0.9
CCOC(=O)CC1=C(C(=O)OCC)C(c2ccc(C)o2)C(C#N)=C(N)O1 (stereo unspecified) | 94* | 4 | 31 | -11 | 0.7 | 0.1
CCOC(=O)c1cnc2ccccc2c1NCCc1ccc(OC)c(OC)c1 | 75* | -7 | 83* | 5 | 0.2 | 0.3
SMILES | CYP2C19 inh | PostGolgi ctrl | CYP2C9 inh | PostGolgi yeast | CYP2C9 act | CYP2C19 act
O=C(C1=COCCO1)N1CCN(C(c2ccccc2)c2ccccc2)CC1 | 4 | 4 | 67* | -6 | 0.3 | 1
Cc1cc(C)n(C(=O)c2ccc(NC(=O)C3COc4ccccc4O3)cc2)n1 (stereo unspecified) | 45 | 33* | -67 | -18 | 1.7 | 0.6
COc1ccc2c(c1)OC(O)(C(F)(F)F)CC2=O (stereo unspecified) | 20 | 7 | 13 | -4 | 0.9 | 0.8
CSc1ccccc1NC(=O)Nc1ccc(Cl)cc1 | 85* | 24 | 53* | -2 | 0.5 | 0.2
CSCCC(NC(=O)c1c(C)oc2c1CCCC2)C(=O)O (stereo unspecified) | -17 | 14 | -8 | 10 | 1.1 | 1.2
COC(=O)C1=C(C)C(c2ccc(OC)cc2)NC(=S)N1 (stereo unspecified) | 31 | 7 | 13 | -8 | 0.9 | 0.7
Cc1ccc(OCCNC(=O)c2ccccc2N)cc1 | / | -2 | / | 6 | / | /
CN(C)S(=O)(=O)c1ccc(NC(=O)c2ccc(Br)o2)cc1 | 54* | -7 | 43 | -5 | 0.6 | 0.5
c1ccc2c(c1)oc1c(NCC3CCCO3)ncnc12 (stereo unspecified) | -12 | 8 | -10 | 0 | 1.1 | 1.1
O=C(O)c1cc(S(=O)(=O)O)ccc1O | -13 | -1 | -10 | -1 | 1.1 | 1.1
CCN(CCCNS(=O)(=O)c1ccc2c(c1)CCN2C(C)=O)c1cccc(C)c1 | 62* | 12 | 32 | 4 | 0.7 | 0.4
CCOCC(=O)Nc1cccc(C(=O)OCC)c1 | 21 | -6 | 15 | 11 | 0.9 | 0.8
CCOc1ccc(NC(=O)c2cc3c(=O)n(C)c4ccccc4c3n2C)cc1 | 32 | 7 | 84* | 1 | 0.2 | 0.7
Cc1ccc(C)c(OCC(=O)Nn2c(C)nc3ccccc3c2=O)c1 | 5 | 10 | 78* | 18 | 0.2 | 0.9
COc1ccccc1CCn1c(N)c(C#N)c2nc3ccccc3nc21 | 38 | 12 | 55* | 3 | 0.4 | 0.6
Cc1ccc(-c2cc(N)n(Cc3ccc(Cl)cc3)n2)cc1 | 83* | 6 | 62* | -1 | 0.4 | 0.2
CCOC(=O)CSc1nc(-c2ccncc2)ccc1C#N | 11 | 2 | 30 | -8 | 0.7 | 0.9
Cc1cc(N2CCN(S(=O)(=O)c3ccc4c(c3)OCCO4)CC2)n2ncnc2n1 | 16 | -4 | 3 | 15 | 1 | 0.8
O=C(O)C1C2C=CC(C2)C1C(=O)N1CCc2ccccc21 (stereo unspecified) | -17 | 1 | -14 | 5 | 1.1 | 1.2
N#Cc1c(N)sc(=S)c2c1CCN(Cc1ccccc1)C2 | 74* | 10 | 69* | -1 | 0.3 | 0.3
O=C(CCC1CCCCC1)NCc1ccncc1 | 89* | 0 | 47 | 5 | 0.5 | 0.1
COc1ccccc1NC(=O)C1CCN(c2ncccn2)CC1 | 25 | 5 | -75 | 8 | 1.8 | 0.8
Cc1ccc2[nH]c(=O)c(CN(CCCO)S(=O)(=O)c3c(C)ccc4nsnc34)cc2c1 | 3 | 23 | 65* | -3 | 0.3 | 1
O=C(OCCOc1ccc(Br)cc1)c1cnccn1 | 62* | 1 | -6 | 4 | 1.1 | 0.4

Bioassay records (PubChem)
